Source: PubChem BioAssay
Pf Dd2 inh – P. falciparum Dd2 growth inhibition. SYBR Green, 72 h; stronger effect = lower value. 94,000 tested, 2.3% active. activity change, % at 10 µM; in the data active = activity change below about -80%
T cruzi growth – T. cruzi proliferation inhibition | 77,000 tested, 5.9% active | T. cruzi beta-gal in NIH3T3, GalScreen luminescence, 90 h | inhibition, % at 8.34 µM;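 active = mean inhibition above about 93%, with at least 55% of replicates each passing it, limit read from the data, passing the limit was not always enough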
C diff HTS – C. difficile growth inhibition; 86,000 tested, 0.25% active; Clostridium difficile clinical isolate growth, OD600, 24 h; stronger effect = lower value; AID 1259249; growth activity, negative = inhibition, % at 16 µg/mL (by protocol);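 active = mean growth activity at or below -80% and every replicate also at or below -80%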
Each line names hits and unclear results; the compound was inactive in the other large screens; ! = not active in a repeat. Most compounds without a hit are left out; they make up all but 6.7% or so of the library.

COc1ccc(C#Cc2cccc(-c3nc(C(=O)N[C@@H]4CCN(Cc5ccccc5)C4)cc4c3[C@H](CCO)N(S(=O)C(C)(C)C)C4)c2)cc1OC (stereo partly drawn)	Pf Dd2 inh -84.4 (no result: T cruzi growth)
C[C@@H]1CN([C@H](C)CO)C(=O)c2cc(NC(=O)C3CC3)ccc2O[C@H]1CN(C)C(=O)Nc1ccc2c(c1)OCO2	none
O=C([C@H]1N[C@H]2c3ccc(C4=CCCCC4)c(=O)n3C[C@H]2[C@@H]1CO)N1CCC(Cc2ccccc2)CC1	none (no result: Pf Dd2 inh)
COc1ccc(NC(=O)Nc2cccc3c2O[C@H](CN(C)Cc2ccc(C(F)(F)F)cc2)[C@H](C)CN([C@@H](C)CO)C3=O)cc1	C diff HTS -100.8
O=C(C[C@H]1CC[C@H]2[C@@H](COC[C@@H](O)CN2CCC(F)(F)F)O1)NCC1CCCCC1	none
C[C@@H]1CN([C@H](C)CO)S(=O)(=O)c2ccc(Br)cc2O[C@@H]1CN(C)Cc1ccccc1	none
C/C=C/c1ccc([C@H]2[C@@H](CO)N(CCC(F)(F)F)C23CN(C(=O)CC)C3)cc1	none (no result: T cruzi growth)
N#C[C@H]1[C@@H](c2ccc(C3=CCCCC3)cc2)[C@@H](CO)N1C(=O)C1CCOCC1	none
C[C@H]1CCCCO[C@@H](CN(C)Cc2ccncc2)[C@@H](C)CN([C@@H](C)CO)C(=O)c2cc(NC(=O)Nc3cccc4ccccc34)ccc2O1	T cruzi growth 99.3
COc1ccc(S(=O)(=O)N(C)C[C@@H]2OCCCC[C@H](C)Oc3ccc(NC(=O)Nc4cccc5ccccc45)cc3C(=O)N([C@H](C)CO)C[C@H]2C)cc1	Pf Dd2 inh -86.2
C[C@@H]1CN([C@@H](C)CO)C(=O)c2cc(NC(=O)Nc3cccc4ccccc34)ccc2O[C@@H](C)CCCCO[C@@H]1CN(C)S(=O)(=O)c1ccc(F)cc1	Pf Dd2 inh -83
CO[C@H]1CC[C@@H]2CCOc3ccc(C#N)cc3C(=O)N(C)C[C@@H](OC)[C@@H](C)C(=O)N(C)C[C@H]1O2	none (no result: Pf Dd2 inh)
Cc1noc(C)c1NC(=O)Nc1ccc2c(c1)C(=O)N([C@@H](C)CO)C[C@H](C)[C@@H](CN(C)Cc1ccc(Cl)c(Cl)c1)OCCCC[C@@H](C)O2	Pf Dd2 inh -85
Cc1ccc(S(=O)(=O)Nc2ccc3c(c2)C(=O)N([C@@H](C)CO)C[C@H](C)[C@@H](CN(C)S(=O)(=O)c2ccc(F)cc2)OCCCC[C@H](C)O3)cc1	none (no result: T cruzi growth)
C[C@@H]1CN([C@H](C)CO)C(=O)c2cccc(NC(=O)C3CCCCC3)c2O[C@H]1CN(C)Cc1ccc(C(=O)Nc2ccccc2N)cc1	Pf Dd2 inh -86
C[C@H]1CN([C@@H](C)CO)C(=O)Cc2cc(NC(=O)Nc3ccc4c(c3)OCO4)ccc2O[C@H]1CN(C)CC1CCCCC1	none
C[C@@H]1CN([C@@H](C)CO)S(=O)(=O)c2ccc(C#CC3CC3)cc2O[C@@H]1CN(C)C(=O)Cc1ccncc1	none
O=C(Nc1ccccc1)N[C@H]1CC[C@@H](CCNS(=O)(=O)c2cccc(F)c2)O[C@H]1CO	none
CN1CCN(C(=O)C[C@H]2CC[C@H](NS(=O)(=O)c3cccc(F)c3)[C@H](CO)O2)CC1	none
CCC(=O)N1C[C@@H]2[C@H](c3ccccc31)[C@@H](CO)N2C(=O)CC1CC1	none
C[C@@H]1CCCCO[C@@H](CN(C)CC2CCCCC2)[C@H](C)CN([C@H](C)CO)C(=O)c2cc(NC(=O)Nc3cccc4ccccc34)ccc2O1	Pf Dd2 inh -89.3
C[C@@H]1CN([C@@H](C)CO)C(=O)c2cccc(NC(=O)NC3CCCCC3)c2O[C@@H]1CN(C)Cc1ccc(C(=O)Nc2ccccc2N)cc1	Pf Dd2 inh -90 (no result: C diff HTS)
COc1ccc2c3c(n(C)c2c1)[C@@H](CO)N(C(=O)c1ccccc1)CC31CCN(C(=O)c2ccccc2)CC1	Pf Dd2 inh -87.0 (no result: T cruzi growth)
C[C@@H]1CN([C@H](C)CO)C(=O)c2cc(C#CCN(C)C)cnc2O[C@H]1CN(C)Cc1cccc(F)c1	none
CC(C)NC(=O)Nc1ccc2c(c1)C(=O)N([C@@H](C)CO)C[C@H](C)[C@@H](CN(C)S(C)(=O)=O)OCCCC[C@H](C)O2	none (no result: C diff HTS)
COc1ccc(NC(=O)N(C)C[C@H]2OCc3ccccc3-c3c(n(C)c4ccccc34)C(=O)N([C@H](C)CO)C[C@@H]2C)c(OC)c1	Pf Dd2 inh -86
COc1ccc(NC(=O)N(C)C[C@@H]2OCCCC[C@H](C)Oc3ccc(NC(=O)c4ccccc4)cc3C(=O)N([C@H](C)CO)C[C@@H]2C)cc1	Pf Dd2 inh inconclusive
CCCNC(=O)C[C@@H]1C[C@H]2c3cc(NC(=O)Nc4ccc(OC)cc4)ccc3O[C@H]2[C@@H](CO)O1	none
C[C@@H]1CCCCO[C@@H](CN(C)C(=O)c2ccccc2)[C@@H](C)CN([C@H](C)CO)C(=O)c2cc(NC(=O)c3ccccc3)ccc2O1	none
C[C@H]1CN([C@@H](C)CO)S(=O)(=O)c2ccc(-c3ccncc3)cc2O[C@@H]1CN(C)C(=O)C1CCC1	none (no result: C diff HTS)
C[C@H]1CN([C@@H](C)CO)C(=O)c2cccc(NC(=O)Nc3ccccc3)c2O[C@@H]1CN(C)Cc1ccc(C(F)(F)F)cc1	none
CC(C)NC(=O)N(C)C[C@@H]1Oc2cc(C#Cc3ccccn3)ccc2S(=O)(=O)N([C@H](C)CO)C[C@@H]1C	none
C[C@@H]1CN([C@H](C)CO)S(=O)(=O)c2ccc(/C=C/c3ccccc3)cc2O[C@H]1CN(C)Cc1ccc(C(=O)O)cc1	C diff HTS -98.1
CCCN(C)C[C@H]1OCCCC[C@H](C)Oc2ccc(NC(=O)CCC(F)(F)F)cc2C(=O)N([C@H](C)CO)C[C@H]1C	none
O=C(O)[C@H]1[C@H](CO)[C@H]2Cn3c(ccc(/C=C/c4ccccc4)c3=O)[C@H]2N1C(=O)c1cnccn1	none (no result: Pf Dd2 inh)
COc1ccc(NC(=O)Nc2ccc3c(c2)C(=O)N([C@H](C)CO)C[C@H](C)[C@H](CN(C)C(=O)Nc2cccc4ccccc24)O3)cc1	none
C[C@@H]1CN([C@H](C)CO)C(=O)c2cc(NC(=O)c3ccccc3)ccc2O[C@@H](C)CCCCO[C@@H]1CN(C)S(=O)(=O)c1ccc(F)cc1	Pf Dd2 inh -85 (no result: T cruzi growth)
C[C@H](CO)N1C[C@H](C)[C@H](CN(C)S(C)(=O)=O)Oc2ncc(/C=C/c3ccccc3)cc2C1=O	none
COc1ccc2c3c(n(C)c2c1)[C@H](CO)N(C(C)=O)CC31CCN(Cc2ccccc2OC)CC1	none (no result: T cruzi growth)
C[C@@H]1CN([C@H](C)CO)C(=O)Cc2cc(NC(=O)CCN3CCOCC3)ccc2O[C@H]1CN(C)S(C)(=O)=O	none
CCCC#Cc1ccc2c(c1)O[C@@H](CN(C)Cc1cncnc1)[C@@H](C)CN([C@@H](C)CO)S2(=O)=O	none
Cc1ccc(S(=O)(=O)N(C)C[C@@H]2OCc3ccccc3-c3c(n(C)c4ccccc34)C(=O)N([C@H](C)CO)C[C@H]2C)cc1	Pf Dd2 inh -81.9 (no result: C diff HTS)
Cc1ccc(S(=O)(=O)Nc2ccc3c(c2)C(=O)N([C@@H](C)CO)C[C@H](C)[C@@H](CN(C)S(=O)(=O)c2ccccc2)OCCCC[C@@H](C)O3)cc1	none
CC(=O)NC[C@@H]1[C@@H](c2ccc(C3=CCCCC3)cc2)[C@@H](CO)N1C(=O)NC(C)C	none
CCCN1C[C@@H](C)[C@H](OC)CN(C)C(=O)c2cc(NC(=O)c3ccc(F)cc3)ccc2OC[C@H]1C	none (no result: C diff HTS)
COc1ccc(S(=O)(=O)N(C)C[C@@H]2Oc3cc(C4=CCCC4)ccc3S(=O)(=O)N([C@H](C)CO)C[C@H]2C)cc1	none
